The results in this text go back to paper PMC5540273 (PLoS ONE, 2017).
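Further: KINOMEscan kinase panel screen.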

The test concerns MYLK4. The settings on record: concentration: 1 μM, replicates: in singlicate; n = 1.
With `O=C(O)C(F)(F)F.O=C(O)C(F)(F)F.O=c1[nH]ccc2nc(N[C@@H]3CCCNC3)nc(Nc3ccc(S(=O)(=O)N4CCOCC4)cc3)c12` [GSK2177277], the “%Inh” value was 91.3%.
Next, `COc1cc(Nc2nccc(N3CCC(NC(=O)c4cc5ccccc5s4)C3)n2)cc(OC)c1OC` (stereo not shown) [GSK1379760]: 3%; `CN1CCN(Cc2cccc(-c3ccc4c(Nc5ccc(Oc6ccccc6)cc5)ccnc4c3)c2)CC1` [GW578342]: 0%.
Next, `Fc1ccc(-c2ncn(C3CCNCC3)c2-c2ccnc(Oc3ccc(-c4ccccc4)cc3)n2)cc1` [SB-245391]: 21%; `Cc1ccc(S(=O)(=O)Nc2ccc(Nc3nccc(Nc4cccc5[nH]ncc45)n3)cc2)cc1` [GSK581271]: 50%.
`COC(=O)Nc1nc2ccc(Oc3ccc(NC(=O)Nc4cc(C(F)(F)F)ccc4F)cc3)cc2n1C.Cl` [GW692089]: the “%Inh” value is 0%.
In the case of `O=C(Nc1n[nH]c2nc(-c3ccc(O)cc3)ccc12)C1CC1` [SB-710363] it was 31%.
Next, `CNC(=O)c1ccccc1Nc1nc(Nc2ccc(N3CCOCC3)cc2)ncc1Cl.Cl` [GSK1576028]: 99.9%.
For the molecule `Cl.NC(=O)c1cccc(Nc2nccc(Nc3ccc(Oc4c(Cl)cccc4Cl)c(Cl)c3)n2)c1` [GW659009], the “%Inh” value is on record as 0%.
In the case of `COc1cc(Nc2nccc(-c3c(-c4cccc(NC(=O)c5c(F)cccc5F)c4)nn4ccccc34)n2)cc(OC)c1OC` [GSK323521] it was 5%; in that of `Cn1cc(-c2ccc3c(c2)CCN3C(=O)Cc2cccc(F)c2)c2c(N)ncnc21` [GSK2603358], 0%; in that of `Cc1cccc(Nc2nc(N[C@H]3CCNC3)ncc2C(N)=O)c1.Cl` [GSK2197149], 81%.
In the case of `c1ccc(-c2n[nH]cc2Nc2ccnc3ccccc23)nc1` [GW694077] it was 99.9%; in that of `CN(C)Cc1ccc(-c2ccc3c(Nc4ccc(Oc5ccccn5)cc4)ccnc3c2)o1` [GW567148], 0%; in that of `CCS(=O)(=O)c1ccc(OC)c(Nc2nccc(-c3c(-c4cccc(NC(=O)c5c(F)cccc5F)c4)nn4ncccc34)n2)c1` [GSK326180], 2%.
`COc1cccc(C2=C(Nc3ccc(Cl)c(C(=O)O)c3)C(=O)NC2=O)c1` [SB-390769]: the “%Inh” value stood at 60%.
In the case of `COc1cccc(NC(=O)NC2CCN(c3ccnc(Nc4cc(OC)c(OC)c(OC)c4)n3)C2)c1` (stereo not shown) [GSK1379763], the “%Inh” value worked out at 0%.
As for `Cc1ccc(C)c(NC(=O)NC2CCN(c3ccnc(Nc4ccc(F)cc4)n3)C2)c1` (stereo not shown) [GSK1379720], the “%Inh” value was 0%.
Next, `Cc1ccc(F)c(C(=O)Nc2cccc(-c3nn4ccccc4c3-c3ccnc(Nc4cccc(F)c4)n3)c2)c1F` [GSK361061]: 0%; `Cc1occc1-c1ncc(OC[C@@H](N)Cc2c[nH]c3ccccc23)cc1-c1ccc2[nH]nc(C)c2c1.O=C(O)C(F)(F)F` [GSK682037]: 0%.
In the case of `COc1ccc(Nc2nccc(N3CCC(NC(=O)Nc4cccc(OC)c4)C3)n2)cc1` (stereo not shown) [GSK1379742] it was 0%; in that of `CC(=O)N1CCN(c2ccc(Nc3nccc(-c4sc(C(C)C)nc4-c4cccc(NS(=O)(=O)c5cccc(Cl)c5)c4)n3)cn2)CC1` [GSK1660437], 0%.
As to `Nc1ncnc2c1nc(-c1ccccc1)n2-c1ccccc1` [SKF-97293], the “%Inh” value was 25%.
Next, `O=C(NC1CCN(c2ccnc(Nc3ccc(F)cc3)n2)C1)c1cc2ccccc2s1` (stereo not shown) [GSK1379716]: 5%; `COc1cccc(C(=O)Nc2cccc(Oc3ccc4nc(NC(=O)C5CC5)cn4n3)c2)c1`: 0%.
With `Cl.Cl.NCC(C(=O)Nc1cc(Br)c(-c2ccnc3[nH]ccc23)s1)c1ccccc1` (stereo not shown) [GSK1269851], the “%Inh” value is 99.8%.
In the case of `Cn1cc(-c2ccc3c(c2)CCN3C(=O)Cc2cccc(Cl)c2)c2c(N)ncnc21` [GSK2606590] it was 0%.
With `COc1cc(Nc2ncc3c(C)nc(-c4cc5ccccc5[nH]4)n3n2)cc(OC)c1OC` [GW869516], the “%Inh” value is listed as 39%.
In the case of `O=C(Nc1cccc(-c2nn3ccccc3c2-c2ccnc(Nc3cccc(F)c3)n2)c1)c1c(F)ccc(F)c1Cl` [GSK357952] it was 0%.
Turning to `C[C@@H](Oc1cc(-n2cnc3cc(-c4ccnc(NCCS(C)(=O)=O)c4)ccc32)sc1C(N)=O)c1ccccc1Cl` [GSK907232], the “%Inh” value was 2%.
In the case of `COc1cccc(-c2ccc3c(NC(=O)C4CC4)n[nH]c3n2)c1` [SB-710903] it was 6%; in that of `Cc1ccc(C(=O)N2CC[C@@H](O)C2)cc1-n1c(C)cc(OCc2ccc(F)cc2F)c(Br)c1=O`, 0%; in that of `Cl.c1ccc(-c2ccc3c(Nc4ccc5[nH]ccc5c4)ccnc3c2)nc1` [GW440138], 0%.
For `CCc1ccc(-c2ccc3c(c2)-c2c(cnn2C)S(=O)(=O)N3C)cc1`, the “%Inh” value is recorded as 1%.
Next, `COc1ccc(Nc2nccc(NCCNC(=O)c3cc4ccccc4s3)n2)cc1` [GSK1379896]: 6%; `Nc1ncc(-c2ccc3nccc(-c4ccncc4)c3c2)cc1S(=O)(=O)N1CCOCC1` [GSK1627798]: 0%; `O=C(Nc1n[nH]c2cc(-c3ccoc3)ccc12)C1CC1` [SB-738481]: 19%.
